Test results: PubChem BioAssay (NCATS)
Results filed as inconclusive are left out. Calls of active or inactive are those of the source. Calls follow the shape of the dose curve; as a rule, active = well fitted curve in the direction sought with a large enough effect; inconclusive = small, poorly fitted or top-dose-only effect, or another doubt; inactive = no such curve, though single readings can be large; an effect the other way counts as inactive or inconclusive.

Tests used:
[1] = NS1 protein of Zika virus - qHTS assay to identify small molecule inhibitors in human HEK 293 cells (AID 1347053); also: nearly all actives have a fitted effect of over 55% in size
Outline: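 Inhibition of NS1 expression was scored in HEK 293 cells given compound 1 h ahead of MR766 virus (MOI = 0.5). Following 24 h at 37 C, two anti-NS1 antibodies generated a TR-FRET signal, scaled between uninfected and infected controls.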

[2] = qHTS of pediatric cancer cell lines to identify multiple opportunities for drug repurposing: Primary screen for TC32 cells (AID 1347089); also: nearly all actives have a fitted effect of over 60% in size
Outline: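 Measured quantity: luminescence from CellTiter-Glo, reflecting metabolically active TC32 cells following 48 h of compound. Curves came straight from multi-point titrations, with 8 or 11 points in primary and 11 in confirmatory screening.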

[3] = qHTS of pediatric cancer cell lines to identify multiple opportunities for drug repurposing: Primary screen for DAOY cells (AID 1347090); also: nearly all actives have a fitted effect of over 55% in size
Outline: (§1)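 Viability measured as metabolically active cells via CellTiter-Glo luminescence following 48 hours of compound exposure, 11-point dilutions in confirmatory testing. 500-1,000 cells/well plated 5 hours before dosing; controls were DMSO and 2.3 µM bortezomib.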

[4] = qHTS of pediatric cancer cell lines to identify multiple opportunities for drug repurposing: Primary screen for SJ-GBM2 cells (AID 1347091)
Outline: as §1

[5] = qHTS of pediatric cancer cell lines to identify multiple opportunities for drug repurposing: Primary screen for A673 cells (AID 1347092); also: nearly all actives have a fitted effect of over 45% in size
Outline: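 Cells are plated, rested 5 h, dosed by pintool, incubated 48 h, then lysed with CellTiter-Glo and read by luminescence. DMSO is the neutral control; bortezomib at 2.3 uM final is the positive control.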

[6] = qHTS of pediatric cancer cell lines to identify multiple opportunities for drug repurposing: Primary screen for SK-N-MC cells (AID 1347093)
Outline: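 Metabolically active cells were quantified by ATP-dependent luminescence (CellTiter-Glo, 15 min at room temperature) following 48 h treatment. Cells had been plated at 500-1,000 per well and settled for 5 h beforehand.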

Measured: Potency
Potency is read from the fitted curve at half-maximal effect.

CC(C)(C)[N+]([O-])=Cc1ccc(S(=O)(=O)O)cc1S(=O)(=O)O
inactive: all assays above

C[C@]12CC[C@@H]3c4ccc(O)cc4CC[C@H]3[C@H]1CC[C@H]2O
inactive: [1] | [2]
active: [3] 18700 nM | [4] 16600 nM | [5] 2960 nM | [6] 10500 nM

OCCN1C[C@H](O)[C@@H](O)[C@H](O)[C@@H]1CO
active: [5] 9350 nM
inactive: all other assays above

NC(=O)c1ncn([C@@H]2O[C@H](CO)[C@@H](O)[C@@H]2O)c1O
inactive: all assays above

Cn1cc(C[C@@H](N)C(=O)O)c2ccccc21
inactive: all assays above

Cc1ccccc1C(=O)Nc1ccc(C(=O)N2CCCC(O)c3cc(Cl)ccc32)c(C)c1 (stereo not drawn)
inactive: all assays above

COc1ccnc2[nH]cc(C(=O)C(=O)N3CCN(C(=O)c4ccccc4)C[C@@H]3C)c12
inactive: all assays above

NS(=O)(=O)OC[C@@H]1C[C@@H](n2ccc3c(N[C@H]4CCc5ccccc54)ncnc32)C[C@H]1O
inactive: [1]
active: [2] 1650 nM | [3] 590 nM | [4] 296 nM | [5] 148 nM | [6] 93.5 nM

O=C(CCCCCCC(=O)Nc1cccnc1)NO
inactive: [1]
active: [2] 20800 nM | [3] 14800 nM | [4] 7430 nM | [5] 11800 nM | [6] 2960 nM

O=C(NC1CC1)c1cccc(-c2ccc3c(NC(=O)C4CC4)n[nH]c3c2)c1
inactive: [1]
active: [2] 9300 nM | [3] 1180 nM | [4] 13200 nM | [5] 372 nM | [6] 372 nM

O=C1NC(=O)C(=Cc2ccc3nccc(-c4ccncc4)c3c2)S1
active: [1] 743 nM | [2] 523 nM | [3] 235 nM | [4] 93.5 nM | [5] 187 nM | [6] 16.6 nM

N#CC(=C(O)c1ccc(Cl)cc1Cl)c1nc2cc(Cl)ccc2c(=O)[nH]1
not listed: [6]
inactive: all other assays above

NC(=O)Nc1sc(-c2ccc(F)cc2)cc1C(N)=O
inactive: [1]
active: [2] 3700 nM | [3] 469 nM | [4] 372 nM | [5] 590 nM

COc1cc(C=CC(=O)CC(=O)C=Cc2ccc(O)c(OC)c2)ccc1O
active: [1] 19100 nM | [2] 33900 nM | [3] 21500 nM | [4] 30300 nM | [5] 6790 nM | [6] 5400 nM

COc1cc(OC)c(NC(=O)Nc2cc(C)on2)cc1Cl
not listed: [6]
inactive: all other assays above

O=C(O)CCCCCC(=O)NN=C1CCCC1
not listed: [6]
inactive: all other assays above

COC1=C(OC)C(=O)C(CC=C(C)CCC=C(C)CCC=C(C)CCC=C(C)CCC=C(C)CCC=C(C)CCC=C(C)CCC=C(C)CCC=C(C)CCC=C(C)C)=C(C)C1=O
inactive: all assays above

COC(=O)C=CC(=O)OC
active: [3] 1870 nM | [5] 7430 nM | [6] 3.7 nM
inactive: all other assays above

CC(=O)OCC(=O)[C@@]1(O)CC[C@H]2[C@@H]3CCC4=CC(=O)CC[C@]4(C)[C@@H]3C(=O)C[C@@]21C
inactive: all assays above

C[C@@]12C[C@@]3(O)O[C@@H](O1)[C@]1(COC(=O)c4ccccc4)[C@@H]3C[C@@]12O[C@@H]1O[C@H](CO)[C@@H](O)[C@H](O)[C@@H]1O
inactive: all assays above

C=C1CCC2[C@](C)(CO)C(O)CC[C@]2(C)C1CC=C1C(=O)OCC1O (stereo partly drawn)
inactive: all assays above

COC(=O)[C@@H]1CC2=CC(=O)CC[C@]2(C)[C@@]23O[C@@H]2C[C@@]2(C)[C@H](CC[C@@]24CCC(=O)O4)[C@@H]13
inactive: all assays above

C=Cc1c(C)c2cc3nc(cc4[nH]c(cc5nc(cc1[nH]2)C(C)=C5CCC(=O)O)c(CCC(=O)OC)c4C)[C@@]1(C)C3=CC=C(C(=O)OC)[C@H]1C(=O)OC
active: [2] 5870 nM | [3] 187 nM | [4] 590 nM | [5] 37.2 nM | [6] 59 nM
inactive: [1]

CC(=O)N[C@H]1[C@@H]([C@H](O)[C@H](O)CO)OC(C(=O)O)=C[C@@H]1N=C(N)N
inactive: all assays above

CCc1c(O)cc(O)c(C(=O)c2ccc(OCCN3CCOCC3)c(OC)c2)c1CC(=O)N(CCOC)CCOC
active: [2] 2940 nM | [3] 14800 nM | [4] 1180 nM | [5] 935 nM | [6] 526 nM
inactive: [1]

CN[C@@H]1C[C@H]2O[C@@](C)([C@H]1OC)n1c3ccccc3c3c4c(c5c6ccccc6n2c5c31)C(=O)N[C@H]4O
active: [1] 418 nM | [2] 2940 nM | [3] 469 nM | [4] 118 nM | [5] 296 nM | [6] 37.2 nM

CN(N=O)C(=O)N[C@H]1C(O)OC(CO)[C@@H](O)[C@H]1O (stereo partly drawn)
inactive: all assays above

C[C@](Cc1c[nH]c2ccccc12)(NC(=O)OC1C2CC3CC(C2)CC1C3)C(=O)NC[C@H](NC(=O)CCC(=O)O)c1ccccc1 (stereo partly drawn)
active: [6] 20900 nM
not listed: [5]
inactive: all other assays above

CN(C)CC[C@H](c1ccc(Cl)cc1)c1ccccn1
active: [3] 23500 nM | [6] 10500 nM
inactive: [1] | [2] | [4]

CC(=O)NCC(=O)N1[C@H]2CC[C@H]1c1cc(Nc3ncc(C(F)(F)F)c(NC4CCC4)n3)ccc12
active: [1] 13200 nM | [2] 131 nM | [3] 18700 nM | [4] 83.3 nM | [5] 3720 nM | [6] 118 nM

COc1ccc(C[C@@H](C)[C@@H](C)Cc2ccc(OC)c(OC)c2)cc1OC
active: [1] 833 nM | [2] 9300 nM | [3] 235 nM | [4] 418 nM | [5] 935 nM | [6] 833 nM

Nc1nc(=O)n([C@H]2CSC(CO)O2)cc1F (stereo partly drawn)
inactive: all assays above

O=C1c2c(O)cccc2[C@@H]([C@@H]2O[C@H](CO)[C@@H](O)[C@H](O)[C@H]2O)c2cc(CO)cc(O)c21
active: [6] 11800 nM
inactive: all other assays above

O=C(NNC(=O)c1ccc(CNS(=O)(=O)c2ccc(F)c(Cl)c2)cc1)c1ccccc1
inactive: all assays above

C[C@@H](Cc1cc2c(c(C(N)=O)c1)N(CCCO)CC2)NCCOc1ccccc1OCC(F)(F)F
not listed: [5]
inactive: all other assays above

COc1ccc(Nc2cc(-c3cnc(N)nc3)nc(N3CCOCC3)n2)cn1
active: [1] 16600 nM | [2] 4660 nM | [3] 4690 nM | [4] 4180 nM | [6] 372 nM

OC[C@H]1OC(O)C[C@@H](O)[C@H]1O (stereo partly drawn)
inactive: all assays above

O=S(=O)(O)CCSSCCS(=O)(=O)O
active: [6] 10500 nM
inactive: all other assays above

COc1cccc2c1C(=O)c1c(O)c3c(c(O)c1C2=O)C[C@@](O)(C(=O)CO)C[C@@H]3O[C@H]1C[C@H](N)[C@@H](O)[C@H](C)O1
active: [1] 296 nM | [2] 658 nM | [3] 1870 nM | [4] 264 nM | [5] 372 nM | [6] 235 nM

CNC(=O)Nc1ccc(-c2nc(N3CC4CCC(C3)O4)c3cnn(C4CCC5(CC4)OCCO5)c3n2)cc1
active: [1] 16600 nM | [2] 26.2 nM | [3] 29.6 nM | [4] 29.6 nM | [6] 2.6 nM

CC(C(C)N1CC(=O)NC(=O)C1)N1CC(=O)NC(=O)C1 (stereo not drawn)
inactive: [1] | [2] | [3]
active: [4] 743 nM | [6] 743 nM

CC(C)(O)[C@H]1CC[C@@](C)([C@H]2[C@@H](O)C[C@@]3(C)[C@@H]4C[C@H](O[C@@H]5O[C@H](CO)[C@@H](O)[C@H](O)[C@@H]5O)[C@H]5C(C)(C)[C@@H](O[C@@H]6OC[C@@H](O)[C@H](O)[C@@H]6O)CC[C@@]56C[C@@]46CC[C@]23C)O1
inactive: all assays above

COC[C@H](NC(=O)c1cnc(C)s1)C(=O)N[C@@H](COC)C(=O)N[C@@H](Cc1ccccc1)C(=O)[C@@]1(C)CO1
active: [1] 1180 nM | [2] 587 nM | [3] 296 nM | [4] 66.2 nM | [5] 93.5 nM | [6] 29.6 nM

COc1cc(OC)cc(-c2ccc3ncc4ccc(=O)n(-c5ccc(N6CCNCC6)c(C(F)(F)F)c5)c4c3c2)c1
active: [1] 11800 nM | [2] 18600 nM | [3] 2960 nM | [4] 4180 nM | [6] 1320 nM

O=[N+]([O-])c1cn2c(n1)OC[C@@H](OCc1ccc(OC(F)(F)F)cc1)C2
not listed: [5]
inactive: all other assays above
